# Assay outcomes: PubChem BioAssay, National Center for Advancing Translational Sciences (NCATS)
# The list is not random: actives were taken first. Their share in the collection is about 19%.
# Pf growth 48h: Primary qHTS for delayed death inhibitors of the malarial parasite plastid, 48 hour incubation; P. falciparum luciferase growth in erythrocytes, 48 h; Potency, µM (highest dose often 28.7 µM), for inactives: at the top dose activity change, negative = inhibition, hits mostly inhibitors; actives 5.9% (n = 310,000); AID 504832, 2011; note: potency is the fitted concentration of half-maximal effect; % is set by controls: 0 for no effect and ±100 for the full control effect
#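 In quantitative HTS format, infected erythrocytes bearing luciferase-reporter parasites were treated for a single generation at 37 C. Luminescence after adding detection reagent served as the growth measure.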
# Shiga inhibitor: A qHTS for Small Molecule Inhibitors of Shiga Toxin. Vero cells, Shiga toxin protein synthesis inhibition reporter. inhibition, % at 38.7 µM. actives 9.2% (n = 290,000); in the data active = inhibition mostly above about 28%, no sharp cut-off; inactive = mostly below about 43%; note: 0% is about no effect
# Lassa entry inh: qHTS for Inhibitors of binding or entry into cells for Lassa Virus. Lassa virus pseudotype entry inhibition, cell reporter. Potency, µM (doses to about 37.9 µM), inactives show at the top dose activity change, negative = inhibition, hits mostly inhibitors. actives 1.2% (n = 300,000). AID 540256, 2011; calls by dose curve; tested in HEK293 cells; note: potency is the fitted concentration of half-maximal effect; % is set by controls: 0 for no effect and ±100 for the full control effect; nearly all actives have a fitted effect of over 50% in size
# CHX counter: Cycloheximide Counterscreen for Small Molecule Inhibitors of Shiga Toxin | max response, % | cell reporter, cycloheximide protein synthesis inhibition counterscreen | actives 12% (n = 300,000) | AID 2314, 2010; in the data active = max response mostly above about 13%, no sharp cut-off; inactive = mostly below about 14%; note: read at 38.3 µM for the half of the compounds with a filed dose; 0% is about no effect
# Marburg entry inh: qHTS for inhibitors of binding or entry into cells for Marburg Virus; Marburg virus pseudotyped entry inhibition, cell reporter; actives 1.8% (n = 300,000); Potency, µM (series often up to 37.8 µM), for the others: top-dose activity change, negative = inhibition, hits mostly inhibitors; AID 540276, 2011; calls by dose curve; tested in HEK293 cells; note: potency is the fitted concentration of half-maximal effect; % is set by controls: 0 for no effect and ±100 for the full control effect
# Pf growth 96h: Primary qHTS for delayed death inhibitors of the malarial parasite plastid, 96 hour incubation. AID 504834, 2011. Potency, µM (doses to about 28.7 µM), for inactives: at the top dose activity change, negative = inhibition, most hits filed as inhibitors. actives 6.9% (n = 320,000). P. falciparum luciferase reporter growth, 96 h; note: potency is the fitted concentration of half-maximal effect; % is set by controls: 0 for no effect and ±100 for the full control effect
#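 Compounds incubated with erythrocytes infected by luciferase-expressing P. falciparum (2% hematocrit, 0.05% parasitemia final) for 96 hours, 37 C in 5% CO2. Growth inhibition scored as decreased luciferase luminescence.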
# * = called active by the depositor; i = inactive; ? = inconclusive; . = no result shown; [ ] = dose if it differs, or a comment. Unless noted, calls come from the whole dose curve; as a rule, active = well fitted inhibition curve with a large enough effect; inconclusive = small, poorly fitted or top-dose-only effect, or another doubt; inactive = no such curve, though single readings can be large or run the other way.
SMILES,Pf growth 48h,Shiga inhibitor,Lassa entry inh,CHX counter,Marburg entry inh,Pf growth 96h
COc1ccccc1CNC(=O)c1oc2ccc(S(=O)(=O)N3CCCC3)cc2c1C,2.94µM*,12.2,-19.6%,9.4,?,209.2%
CCNc1nc(NC(C)(C)C)nc(N(CC)n2cnnc2)n1,-26.1%,-16.3,-0.9%,0.8,25.8%,.
C=CCNc1nc(-c2c(C)nc3ncccn23)cs1,-4.4%,.,-8.8%[46.1 µM],-0.9,-4.7%[46.1 µM],-29.4%
Cc1ccccc1OCC(O)CN(CCO)Cc1ccccc1 (centres undefined),?,0.0,0.0%,-3.0,-0.4%[46.1 µM],?
Cc1ccc(C(=O)NC(Cc2c[nH]c3ccccc23)C(=O)O)cc1 (centres undefined),10.9%,-8.3,-3.5%,-1.1,4.0%,.
C=CCOc1c(Br)cc(CNn2c(C)n[nH]c2=S)cc1OC,-9.5%,-2.8,2.0%,-0.8,-5.0%,-27.6%
Cc1ccc(C(=O)N/N=C\c2ccc([N+](=O)[O-])o2)cn1,3.7µM*,13.1,?,5.2,?,1.85µM*
N/C(=N\OC(=O)Cc1ccccc1)c1ccccn1,119.0%,37.1,7.1%,27.8*,13.9%,39.5%
O=C(c1ccccc1)c1cccs1,51.8%,33.3,-0.3%[46.1 µM],6.1,10.3%[46.1 µM],-15.6%
CCN(C(=O)CSc1nc2n[nH]c(C)c2c(=N)n1-c1ccc(Cl)c(C)c1)c1cccc(C)c1,?,-5.2,.,1.1,.,25.6%
O=C(NNC(=O)c1c(O)c2ccccc2[nH]c1=O)c1ccccc1,26.4%,4.8,?,-2.4,-0.6%[46.1 µM],?
COc1cc(C=C(c2nc3ccccc3s2)c2nc3ccccc3s2)cc(OC)c1O,?,58.0,-9.2%,16.6*,13.3%,?
CC(NC(=O)C1CCCC1)C1CC2CCC1C2 (centres undefined),0.6%,15.4,5.3%,3.9,-1.8%,0.0%
CCOc1ccc(S(=O)(=O)n2cc(-c3ccc(F)cc3)c(N)n2)cc1,.,-5.9,-21.8%,9.2,3.4%,9.28µM*
CCOc1ccc(N/C=C/C(=O)c2ccc(C)cc2)c([N+](=O)[O-])c1,138.3%,64.4*,?,41.6*,?,-12.0%
Cc1ccc2cc(/C=N/NC(=O)CN3CCCCC3)c(Cl)nc2c1,59.4%,-12.7,8.4%,3.6,?,1.6%
COc1ccc(O)c(C2NC(CC(C)C)(C(=O)O)C3C(=O)N(Cc4ccccc4)C(=O)C23)c1 (centres undefined),23.5%,-7.1,9.8%,8.5*,13.6%,88.5%
Cc1ccc(N(CC(=O)NC(C)(C)C)C(=O)CNC(=O)c2cccs2)c(C)c1,8.28µM*,1.6,21.5%[46.1 µM],-1.8,-15.4%[46.1 µM],19.9%
COc1ccc(CCNC(=O)C(=O)NCC2CCCO2)cc1 (centres undefined),19.4%,11.4,3.7%,4.7,21.6%,4.15µM*
O=C(CCCCCN1C(=O)CCC1=O)Nc1ccc2c(c1)OCO2,10.8%,17.5,2.2%,8.6,?,17.3%
CN(C)c1ccc(-n2cccc2/C=C/[N+](=O)[O-])cc1,?,-15.0,?,-6.4,?,0.5%
CCN(C(=O)c1ccc(Cl)cc1[N+](=O)[O-])c1ccccc1C,-11.2%,4.6,-24.0%[46.1 µM],7.3,?,?
CC(C)(C)c1ccc(C(=O)N2CCC(C(=O)NCC3CCCO3)CC2)cc1 (centres undefined),19.5%,35.4,17.5%,20.4*,?,-3.8%
Cc1ccccc1NC(=O)c1c(C)oc2ccc(O)c(CN(C)Cc3ccccc3)c12,.,.,?,.,-19.5%[46.1 µM],.
O=C(COC(=O)c1cccc(C(=O)OCC(=O)NC2CC2)n1)NC1CC1,12.1%,-7.6,.,2.4,-2.7%[46.1 µM],5.4%
SMILES,Pf growth 48h,Shiga inhibitor,Lassa entry inh,CHX counter,Marburg entry inh,Pf growth 96h
Cc1ccc(-n2cccc2/C=C2/NC(=O)N(CC(=O)Nc3cccc(C)c3)C2=O)cc1,9.6%,-10.0,3.1%,1.0,2.1%,12.0%
Cc1ccc2nc(N3CCN(C)CC3)c(C#N)cc2c1,-16.4%,53.0,16.5%,33.0*,?,-9.7%
Cc1cccc(OCCOC(=O)C2CCN(S(=O)(=O)c3ccc(C)c(C)c3)CC2)c1,8.7%,21.8,10.5%,-2.9,24.4%,0.3%
Cc1cccc(OCC(=O)Nc2nccs2)c1C,242.5%,67.3*,.,66.9*,.,?
Cc1ccc(Cn2ccc(-c3cnc(-c4ccccc4)s3)n2)cc1,.,68.7*,?,29.6*,-23.5%[46.1 µM],105.2%
CCCNS(=O)(=O)c1cc2c3c(c1)C(C)C(=O)N3CCC2 (centres undefined),5.2%,14.4,.,-3.7,.,31.6%
COc1cscc1C(N)=O,-23.1%,-11.6,.,-3.2,.,?
O=C(O)CCCN1C(=O)/C(=C\C(Cl)=C\c2ccccc2)SC1=S,9.28µM*,-5.6,.,-0.2,.,?
CCN(CC)c1ccc2cc(-c3nc(-c4ccc(Cl)cc4Cl)cs3)c(=O)oc2c1,.,.,-7.8%[46.1 µM],.,.,.
CCCCOc1ccc(C(=O)Nc2cc(C)c(OCC(=O)N3CCOCC3)c(C)c2)cc1,35.6%,11.3,8.3%,21.9*,8.2%,21.8%
CC(=O)Nc1ccc2nc(-c3ccco3)[nH]c2c1,117.9%,87.3*,?,35.2*,?,6.8%
COc1ccc(C)cc1NC(=O)Nc1cccc(C)c1,0.0%,5.2,.,0.9,.,?
CCOC(=O)Cc1csc(NC(=O)c2sc3nc4c(C)cc(C)cc4cc3c2N)n1,?,11.9,6.2%,19.6*,-8.7%,?
Cc1ccc(C(CCNC(C)c2cccs2)c2ccco2)cc1 (centres undefined),10.4µM*,-6.1,?,0.5,?,?
COc1ccccc1N1CCN(C(C)C(=O)Nc2ccc(S(=O)(=O)N3CCOCC3)cc2)CC1 (centres undefined),35.4%,19.0,-20.7%,1.3,-16.3%[46.1 µM],?
N/C(=N\OC(=O)Nc1ccccc1)c1ncc([N+](=O)[O-])s1,?,43.8,-18.4%,28.2*,?,?
O=C(Nc1cc(Cl)cc(Cl)c1)N1CCN(C(=O)C2CCCO2)CC1 (centres undefined),-9.8%,-22.3,?,-1.9,12.5%,?
COc1ccc(NC(=O)c2cc(F)c(F)cc2Cl)cc1Cl,41.9%,50.3*,7.7%,45.6*,15.2%[46.1 µM],28.6%
O=C(NNc1ccc([N+](=O)[O-])cc1)C1CC1c1ccccc1 (centres undefined),18.7%,-0.9,-8.0%,-0.9,-15.1%,18.1%
Cc1nn(Cc2ccccc2)c2c1C(c1cccnc1)C(C#N)=C(N)O2 (centres undefined),.,18.2,2.1%,6.7,-0.5%,24.8%
O=C(NCCc1ccc(Cl)cc1)c1ccc2c(c1)OCCO2,104.0%,.,.,41.8*,.,3.6%
CCN=c1scc(-c2ccco2)n1/N=C/c1ccc(O)cc1,.,68.9*,?,38.5*,6.3%,?
